# Measurements taken from the supplement of paper PMC8728848.
# This excerpt belongs to a sample that is enriched for the strongest signals.
# B1: SUN4 (Saccharomyces cerevisiae), P53616 (protein)
# chain: MGSSHHHHHHSSGLVPRGSHNGSIYGDLADFSGPYEKFEDGTIPCGQFPSGQGVIPISWLDEGGWSGVENTDTSTGGSCKEGSYCSYACQPGMSKTQWPSDQPSDGRSIGGLLCKDGYLYRSNTDTDYLCEWGVDAAYVVSELSNDVAICRTDYPGTENMVIPTYVQAGDSLPLTVVDQDTYYTWQGLKTSAQYYVNNAGISVEDACVWGSSSSGVGNWAPLNFGAGSSDGVAYLSLIPNPNNGNALNFNVKIVAADDSSTVNGECIYENGSFSGGSDGCTVSVTAGKAKFVLYN
# Legend:
# Assay in all cases: glycan array binding signal (z-score within array); higher = stronger binding
# Details in all cases: glycan notation: IUPAC condensed, linker removed
# [1] = target: Fuc(a1-2)Gal(b1-3)GalNAc(b1-3)Gal(a1-4)Gal(b1-4)Glc
# Summary of the method: (§1)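 Glycan array data were curated from 3228 arrays in the Consortium for Functional Glycomics database and kept only where the protein sequence was available. Glycan names were converted to IUPAC-condensed notation, and columns mapping to the same glycan were averaged. The binding signal is a within-array Z-score, averaged across arrays of the same protein sequence at different concentrations or buffers and across linkers. Negative Z-scores can be read as non-binding.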
# [2] = target: Fuc(a1-2)Gal(b1-3)[Fuc(a1-4)]GlcNAc
# Summary of the method: as §1
# [3] = target: Fuc(a1-2)Gal(b1-3)[Fuc(a1-4)]GlcNAc(b1-2)Man(a1-3)[Fuc(a1-2)Gal(b1-3)[Fuc(a1-4)]GlcNAc(b1-2)Man(a1-3)]Man(b1-4)GlcNAc(b1-4)GlcNAc
# Summary of the method: as §1
# [4] = target: Fuc(a1-2)Gal(b1-3)[Fuc(a1-4)]GlcNAc(b1-3)[Gal(b1-4)GlcNAc(b1-6)]Gal(b1-4)Glc
# Summary of the method: as §1
# [5] = target: Fuc(a1-2)Gal(b1-4)GlcNAc(b1-2)Man
# Summary of the method: as §1
# [6] = target: Fuc(a1-2)[Gal(a1-3)]Gal(b1-3)GlcNAc(b1-6)GalNAc
# Summary of the method: as §1
# [7] = target: Fuc(a1-2)[Gal(a1-3)]Gal(b1-4)[Fuc(a1-3)]GlcNAc(b1-3)GalNAc
# Summary of the method: as §1
# [8] = target: Fuc(a1-2)[GalNAc(a1-3)]Gal(b1-3)GlcNAc(b1-6)GalNAc
# Summary of the method: as §1
# [9] = target: Fuc(a1-2)[GalNAc(a1-3)]Gal(b1-4)Glc
# Summary of the method: as §1
# [10] = target: Gal(a1-3)Gal(b1-3)GlcNAc(b1-2)Man(a1-3)[Gal(a1-3)Gal(b1-3)GlcNAc(b1-2)Man(a1-6)]Man(b1-4)GlcNAc(b1-4)GlcNAc
# Summary of the method: as §1
# [11] = target: Gal(a1-3)Gal(b1-3)[Fuc(a1-4)]GlcNAc(b1-2)Man(a1-3)[Gal(a1-3)Gal(b1-3)[Fuc(a1-4)]GlcNAc(b1-2)Man(a1-6)]Man(b1-4)GlcNAc(b1-4)GlcNAc
# Summary of the method: as §1
# [12] = target: Gal(a1-3)Gal(b1-4)[Fuc(a1-3)]GlcNAc(b1-2)Man(a1-3)[Gal(a1-3)Gal(b1-4)[Fuc(a1-3)]GlcNAc(b1-2)Man(a1-6)]Man(b1-4)GlcNAc(b1-4)GlcNAc
# Summary of the method: as §1
# [13] = target: Gal(a1-4)Gal(b1-4)GlcNAc(b1-3)Gal(b1-4)Glc
# Summary of the method: as §1
# Gal(a1-6)Glc = target: Gal(a1-6)Glc
# Summary of the method: as §1
# Gal(b1-3)GalNAc(b1-3)Gal = target: Gal(b1-3)GalNAc(b1-3)Gal
# Summary of the method: as §1
# [14] = target: Gal(b1-3)GalNAc(b1-3)Gal(a1-4)Gal(b1-4)Glc
# Summary of the method: as §1
# [15] = target: Gal(b1-3)GlcNAc(b1-2)Man(a1-3)[Gal(b1-3)GlcNAc(b1-2)Man(a1-6)]Man(b1-4)GlcNAc(b1-4)[Fuc(a1-6)]GlcNAc
# Summary of the method: as §1
# [16] = target: Gal(b1-3)GlcNAc(b1-3)Gal(b1-4)GlcNAc(b1-2)Man(a1-3)[Gal(b1-3)GlcNAc(b1-3)Gal(b1-4)GlcNAc(b1-2)Man(a1-6)]Man(b1-4)GlcNAc(b1-4)GlcNAc
# Summary of the method: as §1
# [17] = target: Gal(b1-3)GlcNAc(b1-3)Gal(b1-4)[Fuc(a1-3)]GlcNAc(b1-6)[Gal(b1-3)GlcNAc(b1-3)]Gal(b1-4)Glc
# Summary of the method: as §1
# [18] = target: Gal(b1-3)GlcNAc(b1-3)GalNAc
# Summary of the method: as §1
# [19] = target: Gal(b1-3)GlcNAc(b1-6)[Gal(b1-3)]GalNAc
# Summary of the method: as §1
# [20] = target: Gal(b1-3)[Fuc(a1-4)]GlcNAc(b1-6)GalNAc
# Summary of the method: as §1
# Gal(b1-4)Glc6S = target: Gal(b1-4)Glc6S
# Summary of the method: as §1
# [21] = target: Gal(b1-4)GlcNAc(b1-2)Man(a1-3)[Gal(b1-4)GlcNAc(b1-2)Man(a1-6)]Man(b1-4)GlcNAc(b1-4)[Fuc(a1-6)]GlcNAc
# Summary of the method: as §1
# [22] = target: Gal(b1-4)GlcNAc(b1-2)[Gal(b1-4)GlcNAc(b1-4)]Man(a1-3)[GlcNAc(b1-4)][Gal(b1-4)GlcNAc(b1-2)Man(a1-6)]Man(b1-4)GlcNAc(b1-4)GlcNAc
# Summary of the method: as §1
# [23] = target: Gal(b1-4)GlcNAc(b1-3)Gal(b1-4)GlcNAc(b1-2)Man(a1-3)[Gal(b1-4)GlcNAc(b1-3)Gal(b1-4)GlcNAc(b1-2)Man(a1-6)]Man(b1-4)GlcNAc(b1-4)GlcNAc
# Summary of the method: as §1
# [24] = target: Gal(b1-4)GlcNAc(b1-3)Gal(b1-4)GlcNAc(b1-2)Man(a1-3)[Gal(b1-4)GlcNAc(b1-3)Gal(b1-4)GlcNAc(b1-2)Man(a1-6)]Man(b1-4)GlcNAc(b1-4)[Fuc(a1-6)]GlcNAc
# Summary of the method: as §1
binder,measurement,setting,value
B1,glycan array binding signal (z-score),[1],0.954
same,glycan array binding signal (z-score),[2],-0.752
same,glycan array binding signal (z-score),[3],-0.207
same,glycan array binding signal (z-score),[4],0.297
same,glycan array binding signal (z-score),[5],0.324
same,glycan array binding signal (z-score),[6],-0.368
same,glycan array binding signal (z-score),[7],-0.487
same,glycan array binding signal (z-score),[8],-0.525
same,glycan array binding signal (z-score),[9],-0.935
same,glycan array binding signal (z-score),[10],1.63
same,glycan array binding signal (z-score),[11],1.91
same,glycan array binding signal (z-score),[12],3.09
same,glycan array binding signal (z-score),[13],-0.077
same,glycan array binding signal (z-score),Gal(a1-6)Glc,-1.22
same,glycan array binding signal (z-score),Gal(b1-3)GalNAc(b1-3)Gal,-0.668
same,glycan array binding signal (z-score),[14],0.295
same,glycan array binding signal (z-score),[15],-0.257
same,glycan array binding signal (z-score),[16],0.342
same,glycan array binding signal (z-score),[17],-0.488
same,glycan array binding signal (z-score),[18],-0.163
same,glycan array binding signal (z-score),[19],0.101
same,glycan array binding signal (z-score),[20],0.835
same,glycan array binding signal (z-score),Gal(b1-4)Glc6S,-0.03
same,glycan array binding signal (z-score),[21],0.829
same,glycan array binding signal (z-score),[22],0.208
same,glycan array binding signal (z-score),[23],2.66
same,glycan array binding signal (z-score),[24],2
